Experimental data reported in PubChem BioAssay (Tox21).
Records with an inconclusive call do not appear. Calls of active or inactive are those of the source. Calls follow the shape of the dose curve; as a rule, active = well fitted curve in the direction sought with a large enough effect in the repeat runs; inconclusive = weak or mixed curves; inactive = no such curve, though single readings can be large; an effect the other way counts as inactive or inconclusive.

How the values were obtained:
[1] = A CellTox Green Cytotoxicity Assay to monitor cytotoxicity in HepG2 cells - 16 hour (AID 1224876); also: nearly all actives have a fitted effect of over 45% in size; also: potency is read from the fitted curve at half-maximal effect
How it was run: (§1)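 HepG2 cells were seeded together with the CellTox Green dye at 600 cells/well, left 5 h at 37 C/5% CO2, then given compounds in DMSO. Fluorescence from dye bound to dead-cell DNA was read repeatedly over 40 h of treatment at 37 C.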

[2] = qHTS RealTime-Glo MT Cell Viability Assay in HepG2 cells - 32 hour (AID 1224877); also: nearly all actives have a fitted effect of over 55% in size
How it was run: (§2)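 Cells + NanoLuc/prosubstrate dispensed (600 cells/well) → 5 h at 37 C/5% CO2 → compounds in DMSO transferred → 40 h incubation at 37 C, luminescence read at 0, 8, 16, 24, 32, 40 h.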

[3] = A CellTox Green Cytotoxicity Assay to monitor cytotoxicity in HepG2 cells - 24 hour (AID 1224878); also: nearly all actives have a fitted effect of over 45% in size; also: potency is read from the fitted curve at half-maximal effect
How it was run: as §1

[4] = A CellTox Green Cytotoxicity Assay to monitor cytotoxicity in HepG2 cells - 40 hour (AID 1224879); also: nearly all actives have a fitted effect of over 40% in size; also: potency is read from the fitted curve at half-maximal effect
How it was run: as §1

[5] = qHTS RealTime-Glo MT Cell Viability Assay in HEK293 cells - 0 hour (AID 1224880); also: top concentration of the series differs between compounds; nearly all actives have a fitted effect of over 45% in size
How it was run: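 HEK293 cells mixed with RealTime-Glo reagents (NanoLuc plus cell-permeant prosubstrate) at 600 cells/well, preincubated 5 h at 37 C/5% CO2, then given 23 nL compound in DMSO. Nonlytic luminescence from viable cells was read at 0, 8, 16, 24, 32 and 40 h.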

[6] = A CellTox Green Cytotoxicity Assay to monitor cytotoxicity in HEK293 cells - 32 hour (AID 1224881); also: nearly all actives have a fitted effect of over 40% in size; also: potency is read from the fitted curve at half-maximal effect
How it was run: (§3)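 HEK293 cells premixed with CellTox Green dye were seeded at 600 cells/well and left 5 h at 37 C/5% CO2 before pin transfer of 23 nL compound in DMSO. Fluorescence from dye bound to dead-cell DNA was read during 40 h treatment.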

[7] = A CellTox Green Cytotoxicity Assay to monitor cytotoxicity in HepG2 cells - 0 hour (AID 1224882); also: nearly all actives have a fitted effect of over 35% in size
How it was run: as §1

[8] = A CellTox Green Cytotoxicity Assay to monitor cytotoxicity in HEK293 cells - 8 hour (AID 1224884); also: nearly all actives have a fitted effect of over 35% in size; also: potency is read from the fitted curve at half-maximal effect
How it was run: as §3

[9] = A CellTox Green Cytotoxicity Assay to monitor cytotoxicity in HepG2 cells - 32 hour (AID 1224883); also: nearly all actives have a fitted effect of over 50% in size; also: potency is read from the fitted curve at half-maximal effect
How it was run: as §1

[10] = qHTS RealTime-Glo MT Cell Viability Assay in HepG2 cells - 16 hour (AID 1224885); also: nearly all actives have a fitted effect of over 50% in size
How it was run: as §2
% is scaled to controls: 0 for no effect and ±100 for the full control effect.

C=C(C)CCO
inactive: Potency [1] | Potency [2] | Potency [3] | Potency [4] | Potency [5] | Potency [6] | Potency [7] | Potency [8]

Nc1cc([N+](=O)[O-])cc(Cl)c1O
inactive: Potency [1] | Potency [2] | Potency [3] | Potency [4] | Potency [5] | Potency [6] | Potency [9] | Potency [8] | Potency [10]

SC1CCCCC1
inactive: Potency [1] | Potency [2] | Potency [3] | Potency [4] | Potency [5] | Potency [6] | Potency [7] | Potency [8]

CCN(CC)c1ccc2c(c1)Oc1cc(N(CC)CC)ccc1C21OC(=O)c2ccccc21
active: Potency [1] 23.9 µM | Potency [3] 23.9 µM | Potency [4] 23.9 µM | Potency [6] 19 µM | Potency [9] 23.9 µM | Potency [8] 23.9 µM
inactive: Potency [2] | Potency [5] | Potency [10]

O=C1OC(=O)c2cc(-c3ccc4c(c3)C(=O)OC4=O)ccc21
inactive: Potency [1] | Potency [2] | Potency [3] | Potency [4] | Potency [5] | Potency [6] | Potency [8] | Potency [10]

Clc1ccc2c(Cl)ccnc2c1
inactive: Potency [1] | Potency [2] | Potency [3] | Potency [4] | Potency [5] | Potency [6] | Potency [7] | Potency [8]

CCN(CC)c1ccc(N=Nc2ccccc2)cc1
inactive: Potency [1] | Potency [2] | Potency [3] | Potency [4] | Potency [6] | Potency [7] | Potency [9] | Potency [8]

CO[Si](OC)(c1ccccc1)c1ccccc1
inactive: Potency [1] | Potency [2] | Potency [3] | Potency [4] | Potency [5] | Potency [6] | Potency [9] | Potency [8]

c1ccc(-c2ccccc2-c2ccccc2)cc1
inactive: Potency [1] | Potency [2] | Potency [3] | Potency [4] | Potency [5] | Potency [6] | Potency [7] | Potency [9] | Potency [8] | Potency [10]

CC(C)=CCC[C@H](C)CC=O
inactive: Potency [1] | Potency [2] | Potency [3] | Potency [4] | Potency [5] | Potency [8]

CCC(O)CO (stereo not drawn)
inactive: Potency [1] | Potency [2] | Potency [3] | Potency [4] | Potency [5] | Potency [6] | Potency [9] | Potency [8] | Potency [10]

CSc1ccc(O)cc1C
inactive: Potency [1] | Potency [2] | Potency [3] | Potency [4] | Potency [5] | Potency [6] | Potency [7] | Potency [9] | Potency [8] | Potency [10]

CC(c1cc(C(C)(C)C)cc(C(C)(C)C)c1O)c1cc(C(C)(C)C)cc(C(C)(C)C)c1O
inactive: Potency [1] | Potency [2] | Potency [3] | Potency [4] | Potency [5] | Potency [6] | Potency [9] | Potency [8] | Potency [10]

NCc1ccco1
inactive: Potency [1] | Potency [2] | Potency [3] | Potency [4] | Potency [5] | Potency [6] | Potency [7] | Potency [10]

CC(C)(C)c1cc(CCC(=O)OCCSCCOC(=O)CCc2cc(C(C)(C)C)c(O)c(C(C)(C)C)c2)cc(C(C)(C)C)c1O
inactive: Potency [1] | Potency [2] | Potency [3] | Potency [4] | Potency [5] | Potency [6] | Potency [9] | Potency [8]

C[C@H]1O[C@@H](O[C@H]2CC[C@@]3(C)[C@H](CC[C@@H]4[C@@H]3C[C@@H](O)[C@]3(C)[C@@H](C5=CC(=O)OC5)CC[C@]43O)C2)C[C@H](O)[C@@H]1O[C@H]1C[C@H](O)[C@H](O[C@H]2C[C@H](O)[C@H](O[C@@H]3O[C@H](CO)[C@@H](O)[C@H](O)[C@H]3O)[C@@H](C)O2)[C@@H](C)O1
inactive: Potency [1] | Potency [2] | Potency [3] | Potency [4] | Potency [5] | Potency [6] | Potency [7] | Potency [8]

COc1cc(OC)nc(NC(=O)NS(=O)(=O)Nc2ccccc2C(=O)N(C)C)n1
inactive: Potency [1] | Potency [2] | Potency [3] | Potency [4] | Potency [5] | Potency [6] | Potency [7] | Potency [8] | Potency [10]

CCSCC
inactive: Potency [1] | Potency [2] | Potency [3] | Potency [4] | Potency [5] | Potency [6] | Potency [7] | Potency [8] | Potency [10]

COCCC(=O)OC
inactive: Potency [1] | Potency [2] | Potency [3] | Potency [4] | Potency [5] | Potency [6] | Potency [7] | Potency [9] | Potency [8] | Potency [10]

C/C(=C\c1ccc(C(=O)O)cc1)c1ccc2c(c1)C(C)(C)CCC2(C)C
inactive: Potency [1] | Potency [2] | Potency [3] | Potency [4] | Potency [5] | Potency [6] | Potency [7] | Potency [8] | Potency [10]

COc1cc2ncnc(Nc3cccc(Cl)c3)c2cc1OC
inactive: cytotoxicity increase [1] -17.7% [at 15.8 µM] | activity change, negative = cytotoxic [2] 8.78% [at 15.8 µM] | cytotoxicity [3] -17.9% [at 15.8 µM] | cytotoxicity increase [4] -19.3% [at 15.8 µM] | activity change, negative = cytotoxicity [5] -2.52% [at 15.8 µM] | cytotoxicity increase [6] 0.0774% [at 15.8 µM] | cytotoxicity increase [8] -7.13% [at 15.8 µM] | activity change, negative = cytotoxic [10] -11.4% [at 15.8 µM]

O=C1OCc2ccccc21
inactive: Potency [1] | Potency [2] | Potency [3] | Potency [4] | Potency [5] | Potency [6] | Potency [9] | Potency [8] | Potency [10]

Nc1ccc(Cl)c([N+](=O)[O-])c1
inactive: Potency [1] | Potency [2] | Potency [3] | Potency [4] | Potency [5] | Potency [6] | Potency [7] | Potency [9] | Potency [8] | Potency [10]
